Screens from PubChem.
In the library only some 0.92% were active in any assay of this set; here they are far more common.
LmPK inh: qHTS Assay for Inhibitors of Leishmania Mexicana Pyruvate Kinase (LmPK) | Q27686 | purified LmPK, Kinase-Glo ATP luminescence, 1 h | Potency, µM (highest dose often 57.5 µM), usual class: inhibitors | 0.37% of 290,000 active
Target sequence (Q27686 whole entry, looked up): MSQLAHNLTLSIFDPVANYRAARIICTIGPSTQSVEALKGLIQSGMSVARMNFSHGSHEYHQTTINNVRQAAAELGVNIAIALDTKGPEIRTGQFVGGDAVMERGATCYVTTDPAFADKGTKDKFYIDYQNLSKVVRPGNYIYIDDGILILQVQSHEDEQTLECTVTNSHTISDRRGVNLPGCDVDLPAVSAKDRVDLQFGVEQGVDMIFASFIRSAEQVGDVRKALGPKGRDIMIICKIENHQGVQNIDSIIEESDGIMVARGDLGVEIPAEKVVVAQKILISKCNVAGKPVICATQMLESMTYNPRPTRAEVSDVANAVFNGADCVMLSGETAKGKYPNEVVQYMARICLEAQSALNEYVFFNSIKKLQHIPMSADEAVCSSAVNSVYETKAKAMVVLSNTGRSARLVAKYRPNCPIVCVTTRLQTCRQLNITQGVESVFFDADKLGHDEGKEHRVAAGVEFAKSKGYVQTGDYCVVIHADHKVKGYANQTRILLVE
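In 50 mM imidazole pH 7.2 with 7 mM MgCl2, LmPK (0.1 nM) turned over PEP (0.5 mM) and ADP (0.1 mM) for 1 h at room temperature. Luciferase read-out of ATP.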
RE007 growth inh: qHTS Assay for Inhibitors of the HIV-1 protein Vpr; Potency, µM (doses to about 92.2 µM), actives largely listed as inhibitors; AID 651644, 2012; 0.21% of 360,000 active; S. pombe RE007 Vpr strain, BacTiter-Glo ATP luminescence, 24 h; active = well fitted falling curve with a large enough effect; inconclusive = small, poorly fitted or top-dose-only effect; inactive = no such curve, though single readings can be large or run the other way; note: nearly all actives have a fitted effect of over 50% in size
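Fission yeast strain RE007, carrying one chromosomally integrated HIV-1 vpr copy, was seeded at OD 0.01 in PMG+AL medium with 23 nL pinned compound. After 24 h at 30 °C and 99% humidity, viability was read by BacTiter-Glo luminescence.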
TbPYK inhibitor: qHTS of Trypanosoma Brucei Inhibitors; TbPYK enzyme, Kinase-Glo Plus ATP luminescence, 45 min; Potency, µM (top dose mostly 76.8 µM), hits mostly inhibitors; 0.12% of 410,000 active; note: nearly all actives have a fitted effect of over 50% in size
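Luminescent Kinase-Glo Plus end-point after 45 min room-temperature reaction of T. brucei pyruvate kinase started with 130 uM ADP (final). Buffer TEA 50 mM pH 7.2 with KCl, MgCl2, BSA, Tween-20; titration-based qHTS with fitted concentration-effect curves.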
NS1 function inh: qHTS Assay for Inhibitors of Influenza NS1 Protein Function; Potency, µM (top dose mostly 46.1 µM); AID 2326, 2010; 0.4% of 270,000 active; calls by dose curve; note: actives are rising curves; nearly all actives have a fitted effect of over 50% in size
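In this qHTS, NS1 from influenza A is expressed in budding yeast, where it slows growth. Cells are switched from glucose to 2% galactose medium (pH 6.0, -URA), treated with compound, and growth recovery is read at OD600.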
AMA1-RON2 inh: qHTS for Inhibitors of AMA1-RON; Towards Development of Antimalarial Drug Lead: Primary Screen | Plasmodium falciparum AMA1 (3D7) - RON2 peptide interaction | AlphaScreen AMA1-biotinylated RON2 peptide binding | Potency, µM (top dose mostly 58.2 µM), usual class: inhibitors | 0.2% of 360,000 active | AID 720542, 2013; note: nearly all actives have a fitted effect of over 45% in size
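AMA1 (3D7) with his tag at 25 nM final met compounds first, then biotinylated RON2 peptide at 25 nM; detection used donor plus acceptor beads, 10 µg/mL apiece, read by AlphaScreen after 30 min at room temperature.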
NS1 inh valid: Assay for Inhibitors of Influenza NS1 Protein Function: Hit Validation | shares compounds with NS1 function inh | influenza NS1 function cell assay, 15-point titration | activity change, negative = inhibition, % at 32.9 µM | 1,400 tested, under 10 active; calls by dose curve
Flu PR8 replic: Assay for Inhibitors of Influenza NS1 Protein Function: Influenza virus replication assay in MDCK cells infected with virus A/PR/8/34; 30% of 95 active; shares compounds with NS1 function inh; AID 504647, 2011; MDCK infected influenza A/PR/8/34, virus titer TCID50; stronger effect = lower value; virus titer (log TCID50), log10 TCID50 at 5 µM; call rule not given here
Numbers stand for hits; n = inactive; u = inconclusive; x = no result shown; [ ] = another dose, or the depositor's remark. Unless noted, calls come from the whole dose curve; as a rule, active = well fitted curve in the direction sought with a large enough effect; inconclusive = small, poorly fitted or top-dose-only effect, or another doubt; inactive = no such curve, though single readings can be large; an effect the other way counts as inactive or inconclusive.

SMILES | LmPK inh | RE007 growth inh | TbPYK inhibitor | NS1 function inh | AMA1-RON2 inh | NS1 inh valid | others
Cc1ccc(-c2ccc(/C=N/NC(=O)Cc3nnc(N)s3)o2)cc1Cl | n | n | n | u | n | n
C[C@@]12C[C@H](O)C3[C@H](CCC4=CC(=O)CC[C@]43C)[C@H]1CC[C@@H]2c1csc(-c2ccccc2)n1 (stereo partly specified) | x | x | x | n | x | x
Cc1cc2cc(CNC(=O)c3cccs3)ccc2n1C | n | n | n | u | n | n
COc1ccc(N2c3ccccc3CN(Cc3ccccc3)[C@@H](C)[C@H]2Cc2c(C)cccc2C)cc1 | x | n | x | x | n | x
COc1cc(/C=C2/C(=O)NC(=O)N(c3ccccc3)C2=O)ccc1O | n | n | u | u | n | n
COC(=O)C1=C(C(=O)OC)[C@@H]2N(C)c3ccc(OC)cc3[C@@]23C[C@@H](C(=O)OC)N(C(C)=O)C3=N1 | n[11.5 µM] | x | x | x | x | x
Cc1ccc2cc(C)c(Sc3nnnn3-c3ccccc3)nc2c1 | n | n | n | n | n | x
C=CCn1c(SCC2=C(C(=O)OCC)C(C)NC(=O)N2)nnc1C1CCCCC1 (stereo unspecified) | n | n | n | 11µM | n | n | Flu PR8 replic=n
Cc1ccc(CN2CCN(/N=C/c3ccccc3)CC2)cc1 | n | n | n | n | n | x
NC[C@@H]1O[C@@H](O[C@H]2[C@@H](O)[C@H](O[C@@H]3[C@@H](O)[C@@H](N)C[C@H](N)[C@H]3O[C@H]3O[C@H](CN)[C@@H](O)[C@@H](O)[C@H]3N)O[C@H]2CO)[C@H](N)[C@@H](O)[C@@H]1O | x | x | n | x | x | x
CC1(C)CC2CC(C)(CN2S(=O)(=O)c2ccc(C(=O)Nc3cccc(S(=O)(=O)N4CCOCC4)c3)cc2)C1 (stereo unspecified) | n | n | n | 13µM | n | n
COc1ccc(S(=O)(=O)N2CCCCC2)cc1NS(=O)(=O)c1cc(Cl)ccc1Cl | n | x | n | 22µM | n | n | Flu PR8 replic=n
CCCC(C)NC(=O)c1ccc2[nH]c3c(c2c1)CC(C)CC3 (stereo unspecified) | n | n | n | 11.2µM | n | n
CS(=O)(=O)Nc1ccc(-c2nc3ccccc3s2)cc1 | x | x | n | x | x | x
Cc1nn(-c2ccccc2)c2c1C(c1ccc(O)c(O)c1)N1C(=N2)C(Nc2ccccc2)=Nc2ccccc21 (stereo unspecified) | n | n | n | u | n | x
Cc1cccc(NC2=Nc3ccccc3N3C2=Nc2c(c(C)nn2-c2ccccc2)C3c2ccc(O)c(O)c2)c1 (stereo unspecified) | n | n | n | 3.5µM | u | n
Cc1cccc(C)c1-n1c(C)cc(/C=N\Nc2ccc([N+](=O)[O-])cn2)c1C | n | n | n | 12.6µM | u | n
Cc1ccc(OCc2nc3ccccc3[nH]2)cc1 | u | n | n | n | n | x
COc1ccccc1/C=C(\NC(=O)c1ccc(OC)c(OC)c1)C(=O)Nc1cccc([N+](=O)[O-])c1 | n | n | n | u | n | x
Brc1ccc(C2Nc3cccc4cccc(c34)N2)o1 | n | n | n | u | n | n
CCOC(=O)C1CCN(C(=O)CN(Cc2ccccc2)S(C)(=O)=O)CC1 | n | n | n | 14µM | n | n
CCOC(=O)Nc1ccc2c(CN3CCN(S(=O)(=O)c4ccccc4)CC3)cc(=O)oc2c1 | n | n | n | 8.9µM | n | n
O=C1NC(=O)C2(Cc3ccccc3N3CCCC32)C(=O)N1c1ccc(Cl)cc1 (stereo unspecified) | n | n | n | 11.2µM | n | n
O=C(NCc1cccnc1)C1CCCN(S(=O)(=O)c2ccc(Cl)cc2)C1 (stereo unspecified) | n | n | n | n | n | x
Cc1ccccc1N=Nc1c(O)[nH]c2ccccc12 | x | n | n | x | n | x
SMILES | LmPK inh | RE007 growth inh | TbPYK inhibitor | NS1 function inh | AMA1-RON2 inh | NS1 inh valid | others
Cc1noc(/C=C/N(C)C)c1S(=O)(=O)N1CCCC(C(=O)NC(C)c2ccccc2)C1 (stereo unspecified) | n | n | n | 1.8µM | n | u | Flu PR8 replic=n
CC(CCc1ccc2c(c1)OCO2)NN (stereo unspecified) | x | x | n | x | x | x
CCC(CO)NC(=O)[C@@H]1C=C2c3cccc4[nH]cc(c34)C[C@H]2N(C)C1 (stereo partly specified) | x | x | x | 35µM | x | n
CCS(=O)(=O)N1CCN(c2ccc([N+](=O)[O-])c(NCc3cccnc3)c2)CC1 | n | n | n | n | n | x
CCCn1c(=O)c(Cc2ccccc2)c(O)c2ccccc21 | n | n | n | u | n | n
Cc1ccc(Nc2c(-c3ccccn3)nc3ccc(Br)cn23)cc1 | x | x | n | x | x | x
COc1cc(CNc2ccc(CNc3ncn[nH]3)cc2)ccc1OCc1ccccc1 | n | n | n | u | n | n
C[C@]12C=CC(=O)C=C1CCC1C2=CC[C@]2(C)[C@@H](C(=O)CN3CCN(c4cc(N5CCCC5)nc(N5CCCC5)n4)CC3)CC[C@@H]12 (stereo partly specified) | x | x | x | 35µM | x | u
Clc1ccc(-c2cn3ccccc3n2)cc1 | n | u | n | n | n | x
CC1(OC(=O)C2CCCC2)C(=O)C=C2C=C(c3ccsc3)N(c3cccc(C#N)c3)C=C2C1=O (stereo unspecified) | n[11.5 µM] | x | x | x | x | x
Cc1cc2cc(CNC(=O)c3ccc(C)c([N+](=O)[O-])c3)ccc2[nH]1 | n | n | n | 8.9µM | n | n
CCCc1nc2ccccc2c(=O)n1-c1c(C)n(C)n(-c2ccccc2)c1=O | n | n | n | 4.5µM | n | n
C[C@]12O[C@H](C[C@]1(O)CO)n1c3ccccc3c3c4c(c5c6ccccc6n2c5c31)CNC4=O | x | x | n | x | x | x
COc1ccc2nccc(SCC(=O)O)c2c1 | x | x | x | n | x | x
Cc1cc(C(=O)CN(Cc2ccc(F)cc2)S(=O)(=O)c2ccc3c(c2)OCCO3)c(C)n1C | n | n[3.69 µM] | x | 11.2µM | n | n
Cc1c(N)nc([C@@H](CC(N)=O)NC[C@H](N)C(N)=O)nc1C(=O)N[C@H](C(=O)N[C@H](C)[C@H](O)[C@H](C)C(=O)N[C@@H](C(=O)NCCc1nc(-c2nc(C(=O)NCCC[S+](C)C)cs2)cs1)[C@H](C)O)[C@H](O[C@@H]1O[C@@H](CO)[C@@H](O)[C@H](O)[C@@H]1O[C@H]1O[C@H](CO)[C@H](O)[C@H](OC(N)=O)[C@@H]1O)c1cnc[nH]1 | x | x | n | x | x | x
O=C(CCN1CCCCC1)c1csc2ccccc12 | x | x | x | n | x | x
CCCCc1nc2c(c3c1C[C@H](C)OC3)CN(S(=O)(=O)c1ccc(NC(C)=O)cc1)CC2 | n[11.5 µM] | x | x | x | x | x
Cn1c(=O)n(-c2ccccc2)c(=O)c2c3c(sc21)COC(C)(C)C3 | n | n | n | 8.91µM | n | n
C=CCN1CC(c2nc3ccccc3n2CCOc2ccccc2)CC1=O (stereo unspecified) | n | n | n | u | n | n
CCNC(=S)NCc1ccc2[nH]c(C)cc2c1 | n | n | n | 11µM | n | n
